In the antibiotic and cytotoxicity screens of Wong et al. (2023):
Hit rate of the full screen: of about 39,000 compounds, about 3,300 (8.5%) were called active. The list comes from a sample in which actives are over-represented; it also holds similar structures and randomly drawn compounds.

Each compound was assayed on HepG2 (assay: cytotoxicity call (relative viability < 0.9)). Conditions: 10 µM.
Fc1ccc(Nc2ncnc3sc(-c4ccccc4)cc23)cc1 was tested, and the cytotoxicity call was “inactive”.
In the case of COC(=O)C1=CC(CCCO)=C[C@@H](c2ccc(CN3CCCC3)cc2)N(Cc2sc3ccccc3c2Cl)C=C1C(=O)OC, the cytotoxicity call is reported as “inactive”.
O=C(C[C@H]1C=C[C@H](NC(=O)c2ccncc2)[C@H](CO)O1)NCc1ccncn1 was tested, and the cytotoxicity call was “inactive”.
In the case of COCCNC(=O)C[C@H]1CC[C@@H](NS(=O)(=O)c2ccc(C)cc2)[C@@H](CO)O1, the cytotoxicity call is reported as “inactive”.
C[C@H]1CN([C@@H](C)CO)C(=O)CCCn2cc(nn2)CO[C@@H]1CN(C)C(=O)Nc1ccnc(N2CCOCC2)c1 was tested, and the cytotoxicity call was “inactive”.
With Cc1ccc(Nc2ncc3c(n2)N(C)C(=O)N(c2cc(NC(=O)c4cccc(C(F)(F)F)c4)ccc2C)C3)cn1 the cytotoxicity call was “active”.
For CN1CCN(C(=O)CC#N)CC1, the cytotoxicity call was “inactive”.
CN(C)CCCNC(=O)C[C@@H]1CC[C@H]2[C@@H](COC[C@@H](O)CN2C(=O)c2cc(Cl)cc(Cl)c2)O1 was tested, and the cytotoxicity call was “inactive”.
Cc1noc(C)c1S(=O)(=O)N(C)C[C@H]1Oc2ccc(NC(=O)c3ccncc3)cc2CC(=O)N([C@H](C)CO)C[C@@H]1C was tested, and the cytotoxicity call was “inactive”.
With C[C@H](CO)N1C[C@H](C)[C@H](CN(C)S(C)(=O)=O)Oc2ncc(C#Cc3cccnc3)cc2C1=O the cytotoxicity call was “inactive”.
Cc1ccc(OC(=O)n2c3ccccc3c3ccccc32)cc1 was tested, and the cytotoxicity call was “inactive”.
For O=C(CCCCCNC(=O)OCCCCO[C@@H]1C[C@H](c2ccc(C(F)(F)F)cc2)C=C(C(=O)N2CCN(Cc3ccc4c(c3)OCO4)CC2)O1)NO, the cytotoxicity call was “inactive”.
Cc1noc(C)c1NC(=O)Nc1ccc2c(c1)CC(=O)N([C@@H](C)CO)C[C@@H](C)[C@H](CN(C)S(=O)(=O)c1cn(C)cn1)O2 was tested, and the cytotoxicity call was “inactive”.
In the case of Cc1ccc(S[C@]2(C(=O)NCC(F)(F)F)CC(=O)N(Cc3ccccc3)[C@@H]2c2ccc(CO)cc2I)cc1, the cytotoxicity call is reported as “inactive”.
With COc1ccc(S(=O)(=O)N(C)C[C@@H]2Oc3ccc(NC(=O)NC(C)C)cc3CC(=O)N([C@H](C)CO)C[C@H]2C)cc1 the cytotoxicity call was “inactive”.
For O=C(C[C@H]1C=C[C@@H](NC(=O)CN2CCOCC2)[C@@H](CO)O1)NCc1cccc(F)c1, the cytotoxicity call was “inactive”.
C[C@H]1CN([C@@H](C)CO)C(=O)Cc2cc(NC(=O)CCN3CCOCC3)ccc2O[C@@H]1CN(C)S(=O)(=O)c1cccs1 was tested, and the cytotoxicity call was “inactive”.
For COc1ccc(NC(=O)N(C)C[C@H]2Oc3c(NC(=O)c4ccc(-c5nccs5)cc4)cccc3C(=O)N([C@@H](C)CO)C[C@@H]2C)cc1, the cytotoxicity call was “inactive”.
C[C@H]1CN([C@@H](C)CO)C(=O)c2cccc(NC(=O)c3ccncc3)c2O[C@H]1CN(C)Cc1ccc(C(=O)O)cc1 was tested, and the cytotoxicity call was “inactive”.
In the case of Cc1noc(C)c1NC(=O)Nc1ccc2c(c1)C(=O)N([C@H](C)CO)C[C@H](C)[C@@H](CN(C)C(=O)NC1CCCCC1)OCCCC[C@H](C)O2, the cytotoxicity call is reported as “inactive”.
For C[C@@H]1CN([C@H](C)CO)C(=O)Cc2cc(NC(=O)C3CC3)ccc2O[C@H]1CN(C)C(=O)Nc1ccccc1, the cytotoxicity call was “inactive”.
CCc1ccc(Nc2c3c(nc4ccccc24)CCCC3)cc1 was tested, and the cytotoxicity call was “active”.
For COc1ccc(S(=O)(=O)N(C)C[C@H]2OCCCC[C@H](C)Oc3ccc(NS(=O)(=O)c4ccc(Cl)cc4)cc3C(=O)N([C@@H](C)CO)C[C@H]2C)cc1, the cytotoxicity call was “inactive”.
With C[C@H](CO)N1C[C@H](C)[C@H](CN(C)Cc2ccc(-c3ccccc3)cc2)Oc2ccc(NC(=O)Nc3ccc4c(c3)OCO4)cc2C1=O the cytotoxicity call was “inactive”.
With C[C@H]1CCCCO[C@H](CN(C)C(=O)Nc2ccc3c(c2)OCO3)[C@@H](C)CN([C@@H](C)CO)C(=O)c2cc(NS(=O)(=O)c3ccc(Cl)cc3)ccc2O1 the cytotoxicity call was “active”.
For C[C@@H]1CN([C@H](C)CO)C(=O)c2cc(NC(=O)NC3CCCCC3)ccc2O[C@H]1CN(C)Cc1ccc(-c2ccccc2)cc1, the cytotoxicity call was “inactive”.
For C[C@@H]1CN([C@@H](C)CO)C(=O)c2cc(NS(=O)(=O)c3cn(C)cn3)ccc2O[C@@H](C)CCCCO[C@H]1CN(C)S(=O)(=O)c1cccs1, the cytotoxicity call was “inactive”.
In the case of C[C@@H]1CCCCO[C@H](CN(C)Cc2ccc3c(c2)OCO3)[C@@H](C)CN([C@H](C)CO)C(=O)c2cc(NC(=O)Nc3ccc4c(c3)OCO4)ccc2O1, the cytotoxicity call is reported as “inactive”.
In the case of COc1ccc(NC(=O)Nc2ccc3c(c2)C(=O)N([C@H](C)CO)C[C@@H](C)[C@@H](CN(C)C(=O)c2ccccc2)OCCCC[C@H](C)O3)cc1, the cytotoxicity call is reported as “inactive”.
For C[C@H](CO)N1C[C@H](C)[C@H](CN(C)Cc2ccccc2)Oc2ccc(NC(=O)Nc3ccc(C(F)(F)F)cc3)cc2CC1=O, the cytotoxicity call was “active”.
In the case of C[C@@H]1CN([C@@H](C)CO)C(=O)Cc2cc(NC(=O)CCN3CCOCC3)ccc2O[C@@H]1CN(C)S(=O)(=O)c1cccs1, the cytotoxicity call is reported as “inactive”.
For CC(=O)OC1CC(OC(C)=O)C2(C)C(CC(O)C3(C)C2CCC2(C)C(c4ccoc4)OC(=O)C4OC423)C1(C)C (stereo unspecified), the cytotoxicity call was “inactive”.
With C[C@@H]1CCCCO[C@H](CN(C)C(=O)Nc2ccc(C(F)(F)F)cc2)[C@H](C)CN([C@@H](C)CO)C(=O)c2cc(NS(=O)(=O)c3ccc(F)cc3)ccc2O1 the cytotoxicity call was “active”.
With C[C@@H]1CN([C@@H](C)CO)C(=O)c2cc(NC(=O)NC3CCCCC3)ccc2O[C@@H](C)CCCCO[C@@H]1CN(C)S(=O)(=O)c1cccs1 the cytotoxicity call was “inactive”.
With C[C@H](N)C(=O)N[C@@]1(C(=O)O)C[C@@H](Sc2nnc[nH]2)[C@H]2[C@H](C(=O)O)[C@H]21 the cytotoxicity call was “inactive”.
C[C@H]1CCCCO[C@@H](CN(C)C(=O)Nc2ccc(C(F)(F)F)cc2)[C@@H](C)CN([C@@H](C)CO)C(=O)c2cc(NC(=O)c3ccncc3)ccc2O1 was tested, and the cytotoxicity call was “inactive”.
With C[C@@H]1CN([C@@H](C)CO)C(=O)Cc2cc(NS(=O)(=O)c3ccc(Cl)cc3)ccc2O[C@@H]1CN(C)Cc1ccc(-c2ccccc2)cc1 the cytotoxicity call was “inactive”.
In the case of Nc1ncnc2c1ncn2[C@@H]1O[C@H](CO)[C@@H](O)[C@@H]1O, the cytotoxicity call is reported as “inactive”.
For C[C@@H]1ON(c2ccc(I)cc2)[C@H](c2ccc(OC(=O)OC(C)(C)C)cc2)[C@H]1C(=O)N1C(=O)OC[C@H]1Cc1ccccc1, the cytotoxicity call was “inactive”.
With COc1ccc(S(=O)(=O)N(C)C[C@H]2Oc3c(cccc3N(C)C)C(=O)N([C@@H](C)CO)C[C@@H]2C)cc1 the cytotoxicity call was “inactive”.
For O=C(C[C@@H]1C=C[C@@H](NC(=O)c2cccnc2)[C@@H](CO)O1)NCc1ccncn1, the cytotoxicity call was “inactive”.
In the case of CN1CCC(=C2c3ccccc3Sc3ccccc32)CC1.O=C(O)C=CC(=O)O, the cytotoxicity call is reported as “active”.
With O=C(C[C@H]1CC[C@H]2[C@@H](COC[C@@H](O)CN2S(=O)(=O)c2ccc(F)cc2)O1)N1CCc2ccccc2C1 the cytotoxicity call was “inactive”.
In the case of Cc1noc(C)c1NC(=O)N(C)C[C@H]1OCCCC[C@@H](C)Oc2ccc(NC(=O)Cc3ccccc3)cc2C(=O)N([C@H](C)CO)C[C@@H]1C, the cytotoxicity call is reported as “inactive”.
With O=[N+]([O-])c1ncn(Cc2ccccn2)n1 the cytotoxicity call was “inactive”.
In the case of Cc1noc(C)c1NC(=O)N(C)C[C@@H]1Oc2c(NC(=O)NC(C)C)cccc2C(=O)N([C@H](C)CO)C[C@@H]1C, the cytotoxicity call is reported as “inactive”.
In the case of COC(=O)CCCCCCC(=O)Nc1ccc(NC(=O)CCCC[P+](c2ccccc2)(c2ccccc2)c2ccccc2)cc1, the cytotoxicity call is reported as “inactive”.
In the case of C[C@H]1CN([C@@H](C)CO)S(=O)(=O)c2ccc(C#Cc3ccncc3)cc2O[C@@H]1CN(C)C(=O)C1CCOCC1, the cytotoxicity call is reported as “active”.
In the case of C[C@@H]1CCCCO[C@@H](CN(C)C(=O)Nc2cccc3ccccc23)[C@H](C)CN([C@H](C)CO)C(=O)c2cc(NS(=O)(=O)c3cn(C)cn3)ccc2O1, the cytotoxicity call is reported as “inactive”.
In the case of O=C1CN(S(=O)(=O)Cc2ccccc2)C[C@H]2[C@@H](c3ccc(C#Cc4cccc(F)c4)cc3)[C@@H](CO)N12, the cytotoxicity call is reported as “inactive”.
In the case of CS(=O)(=O)[O-].C[n+]1ccccc1C=NO, the cytotoxicity call is reported as “inactive”.
For Cc1noc(C)c1S(=O)(=O)Nc1ccc2c(c1)C(=O)N([C@@H](C)CO)C[C@@H](C)[C@H](CN(C)C(=O)Nc1ccc(C(F)(F)F)cc1)OCCCC[C@H](C)O2, the cytotoxicity call was “inactive”.
With Clc1ccc2c(c1)[C@H]1C=CC[C@@H]1[C@@H](c1ccccc1)N2 the cytotoxicity call was “inactive”.
With CC(C)NC(=O)Nc1ccc2c(c1)C(=O)N([C@@H](C)CO)C[C@@H](C)[C@H](CN(C)Cc1ccc(C(F)(F)F)cc1)OCCCC[C@H](C)O2 the cytotoxicity call was “inactive”.
O=C(N/N=C/c1ccc(CO)o1)c1ccccn1 was tested, and the cytotoxicity call was “inactive”.
In the case of CCN(CC)CCCC(C)Nc1c2ccc(Cl)cc2nc2ccc(OC)cc12.Cl.Cl (stereo unspecified), the cytotoxicity call is reported as “active”.
For C[C@H]1CCCCO[C@@H](CN(C)Cc2ccc(C(F)(F)F)cc2)[C@@H](C)CN([C@@H](C)CO)C(=O)c2cc(NC(=O)c3ccccc3)ccc2O1, the cytotoxicity call was “active”.
For C[C@H]1CN([C@@H](C)CO)C(=O)c2cccc(NC(=O)Nc3ccc(C(F)(F)F)cc3)c2O[C@H]1CN(C)C(=O)Nc1ccc(C(F)(F)F)cc1, the cytotoxicity call was “inactive”.
In the case of Cc1noc(C)c1NC(=O)N(C)C[C@@H]1Oc2ccc(NS(=O)(=O)c3c(C)noc3C)cc2C(=O)N([C@@H](C)CO)C[C@H]1C, the cytotoxicity call is reported as “inactive”.
C[C@H]1CCCCO[C@@H](CN(C)Cc2ccc(C(=O)O)cc2)[C@@H](C)CN([C@@H](C)CO)C(=O)c2cc(NC(=O)Nc3ccc(F)cc3)ccc2O1 was tested, and the cytotoxicity call was “inactive”.
With C[C@@H]1CCCCO[C@H](CN(C)C(=O)Nc2ccc(C(F)(F)F)cc2)[C@H](C)CN([C@H](C)CO)C(=O)c2cc(NS(=O)(=O)c3cccs3)ccc2O1 the cytotoxicity call was “inactive”.
C[C@@H]1CN([C@H](C)CO)C(=O)c2cc(NC(=O)Nc3ccc(F)cc3)ccc2O[C@H]1CN(C)Cc1ccc(Cl)c(Cl)c1 was tested, and the cytotoxicity call was “inactive”.
C[C@H](CO)N1C[C@H](C)[C@@H](CN(C)C(=O)NC2CCCCC2)Oc2ccc(NC(=O)Nc3cccc4ccccc34)cc2CC1=O was tested, and the cytotoxicity call was “inactive”.
In the case of CC1(C)C=Cc2c(c3c(c4c(=O)c(-c5ccc(O)c(O)c5)coc24)OC(C)(C)CC3)O1, the cytotoxicity call is reported as “active”.
CN(C)CCNC(=O)c1ccccn1 was tested, and the cytotoxicity call was “inactive”.
N[C@H]1CCCC[C@@H]1OCc1ccccc1 was tested, and the cytotoxicity call was “inactive”.
COc1cccc(NC(=O)N(C)C[C@H]2Oc3cc(Br)ccc3S(=O)(=O)N([C@H](C)CO)C[C@H]2C)c1 was tested, and the cytotoxicity call was “inactive”.
For Cc1noc(C)c1NC(=O)Nc1cccc2c1O[C@@H](CN(C)Cc1ccc(-c3ccccc3)cc1)[C@@H](C)CN([C@H](C)CO)C2=O, the cytotoxicity call was “inactive”.
With COc1ccc(S(=O)(=O)N(C)C[C@H]2Oc3c(NS(=O)(=O)c4cn(C)cn4)cccc3C(=O)N([C@@H](C)CO)C[C@@H]2C)cc1 the cytotoxicity call was “inactive”.
With CCCCCCCCNC(C)C(O)c1ccc(SC(C)C)cc1 (stereo unspecified) the cytotoxicity call was “active”.
With C[C@@H]1CN([C@H](C)CO)C(=O)c2cc(NC(=O)Nc3ccc(F)cc3)ccc2O[C@H]1CN(C)Cc1ccc(Oc2ccccc2)cc1 the cytotoxicity call was “active”.
C[C@H]1CN([C@@H](C)CO)S(=O)(=O)c2ccc(C#CCN(C)C)cc2O[C@@H]1CN(C)Cc1ccc2c(c1)OCO2 was tested, and the cytotoxicity call was “inactive”.
